About 19,000 (20%) of roughly 96,000 compounds were called active.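 The calls were made as follows: active = blocking of liver enzyme CYP2C9 beyond about 50% at 5 µM (limit read from the data); inactive = the rest.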 Not all results are given here. Residues, ends and D or L forms follow the SMILES beside them. *: point of attachment. Bz = O=C(c1ccccc1)*

In the test the target is Cytochrome P450 2C9 (Homo sapiens) (UniProt P11712). Description: blockers of cytochrome P450 2C9 activity – biochemical, luminescence, ADME assay, primary screen (AID 777). The conditions noted are these: CYP2C9 Supersomes, luciferin-H conversion, at 5 µM, active compounds read high.
Chain of Cytochrome P450 2C9 (Homo sapiens) (P11712 whole entry, looked up): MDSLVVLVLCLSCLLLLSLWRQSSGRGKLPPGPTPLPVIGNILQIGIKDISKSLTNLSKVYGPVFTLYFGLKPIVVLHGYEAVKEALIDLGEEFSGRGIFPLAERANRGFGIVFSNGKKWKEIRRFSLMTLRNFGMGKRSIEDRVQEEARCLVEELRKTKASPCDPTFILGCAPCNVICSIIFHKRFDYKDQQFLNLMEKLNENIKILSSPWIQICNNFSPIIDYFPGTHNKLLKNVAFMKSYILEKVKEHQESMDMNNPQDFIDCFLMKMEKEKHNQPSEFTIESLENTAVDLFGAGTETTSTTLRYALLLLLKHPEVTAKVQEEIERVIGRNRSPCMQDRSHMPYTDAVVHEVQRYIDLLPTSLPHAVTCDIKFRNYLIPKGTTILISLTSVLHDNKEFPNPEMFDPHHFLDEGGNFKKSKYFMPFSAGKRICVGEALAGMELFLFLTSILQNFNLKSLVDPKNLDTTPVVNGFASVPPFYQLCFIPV
In the case of `Cc1cc(NC(=O)c2cnn3cccnc23)n(-c2ccccc2)n1`, the inhibition – broadly, the drop in the measured response relative to a control, in per cent – was 32% (inactive).

For `O=C(O)CC(c1ccccc1)n1cnnn1` (centres undefined), the inhibition was -7.7% (inactive).

In the case of `CCOC(=O)N1CCN(C(c2cccnc2)c2ccc3cccnc3c2O)CC1` (centres undefined), the inhibition was 32.6% (inactive).

Consider `CCOC(=O)C1CCN(C(=O)c2oc3ccc(S(=O)(=O)N4CCCCCC4)cc3c2C)CC1`, for which the inhibition was 53.6% (active).

For the compound `CC(C)CCn1c(CN(C)Cc2ccccc2)nc2c1c(=O)n(C)c(=O)n2C`, the inhibition is 95.6% (active).

`O=C(Nc1ccccc1)c1ccccc1NC(=O)C(F)(F)F`: the inhibition was 74.8% (active).

Regarding `Cc1ccccc1CSCC(=O)NC(=O)NC(C)(C)C`, the inhibition was 62.3% (active).

For `OCCNc1nc2ccccc2[nH]1`, the inhibition was 2.6% (inactive).

Consider `Cc1ccc(S(=O)(=O)NCC(=O)N(CC(=O)NC2CCCCC2)Cc2ccco2)cc1`, for which the inhibition is 10.4% (inactive).

On to `c1ccc2[nH]c(-c3nc4ccccc4[nH]3)nc2c1`, for which the inhibition was 16.1% (inactive).

With `CC(=O)c1sc(NC(=O)c2cccc3ccccc23)nc1C`, the inhibition is -22.6% (inactive).

`COC(=O)CCSc1nccn1Cc1ccccc1`: the inhibition was 10.8% (inactive).

Consider `O=C(NC(Cc1ccccc1)C(=O)N1CCCC1C(=O)O)c1ccccc1` (stereo not drawn) (Bz-Phe-Pro-OH; configuration not given here), for which the inhibition was -5.7% (inactive).

For `Cc1ccc(C)c(NC(=O)CSc2nnc(Cc3cccn3C)n2-c2ccc(F)cc2)c1`, the inhibition was 19.9% (inactive).

`CN1CCCN(S(=O)(=O)c2ccc3c(c2)OCCO3)CC1`: the inhibition was -7.5% (inactive).

Regarding `O=C(c1c(Cl)nc2sccn12)N1CCCc2ccccc21`, the inhibition was 28.1% (inactive).

With `Cc1cccc(N2CCN(C(=O)CN(C)S(=O)(=O)c3ccc4c(c3)CCC(=O)N4)CC2)c1C`, the inhibition is 51% (active).

Consider `CN(C)S(=O)(=O)c1ccc(NC(=O)COC(=O)c2n[nH]c3ccccc23)cc1`, for which the inhibition was 13.8% (inactive).

Consider `O=C1NC(c2cc3c(cc2Cl)OCO3)Oc2ccccc21` (centres undefined), for which the inhibition is 26.5% (inactive).

As for `O=C(CSCc1c(F)cccc1Cl)NCC1CCCO1` (centres undefined), the inhibition is -7.5% (inactive).

Turning to `O=C(Nn1cnc2ccccc2c1=O)c1ccc(F)cc1Cl`, the inhibition is -8.6% (inactive).

Consider `C=C1c2cc(CC)ccc2NC(=O)N1c1ccc(C)cc1`, for which the inhibition was 10.6% (inactive).

Turning to `CCn1c(SC)nc(O)c(C(c2ccc(OC)c(O)c2)c2c(O)nc(SC)n(CC)c2=O)c1=O`, the inhibition was 23.3% (inactive).

Consider `Cc1c(CN2CCC(C)CC2)c(=O)n(-c2ccccc2)n1C`, for which the inhibition was -8% (inactive).

Take `O=C(NCN1CCN(CCO)CC1)c1cnccn1`: the inhibition is 10.7% (inactive).

Take `c1ccc(-c2nnc(SCc3nc4ccccc4[nH]3)o2)cc1`: the inhibition is 50.9% (active).

Regarding `CCCn1c(=O)c2ccccc2n2c(SCC(=O)/C(C#N)=C(\C)N)nnc12`, the inhibition is 14.3% (inactive).

On to `COc1c(C(=O)N2CCCC2)ccc2ccccc12`, for which the inhibition is -19.3% (inactive).

As for `CCN(CC)C(=O)CN(c1cccc(OC)c1)S(=O)(=O)c1ccc(C)cc1`, the inhibition was 94% (active).

On to `COc1ccc(CC(=O)Nc2sc(Cc3ccccc3)c(C)c2C(N)=O)cc1`, for which the inhibition was 20.4% (inactive).

In the case of `COc1ccc(N2C(=O)CCC(C(=O)Nc3ccccn3)C2c2ccc(OC)c(OC)c2)cc1` (centres undefined), the inhibition was 2.6% (inactive).

With `CS(=O)(=O)N(C(=O)NC(=O)NC1CCS(=O)(=O)C1)C1CCCCC1` (centres undefined), the inhibition was 9.2% (inactive).

Consider `CC12CN(Cc3ccccc3)CC(C)(CN(Cc3ccccc3)C1)C2=NO`, for which the inhibition was -1.5% (inactive).

Regarding `Cc1ccccc1/[N+]([O-])=C/c1ccncc1`, the inhibition was 12.4% (inactive).

Regarding `Cn1nnc2cc(C(=O)NCCC3=CCCCC3)ccc21`, the inhibition was -22.1% (inactive).

As for `Cc1ccc(OC(=O)c2ccccc2C(=O)OCC(F)(F)C(F)F)cc1`, the inhibition is 84.1% (active).

Turning to `CCCOC(=O)c1[nH]c2c(c1C)C(=O)CC(c1cccs1)C2` (centres undefined), the inhibition is 72.3% (active).

`Cc1cc(C)c2nc(N3CCCC3)c(C#N)cc2c1`: the inhibition is 9.6% (inactive).

On to `CCOC(=O)N1CCC(Nc2c(NCCCN3CCN(CC)CC3)c(=O)c2=O)CC1`, for which the inhibition is -19.9% (inactive).

As to `CSCCC(NC(=O)COc1ccccc1)C(=O)OCC(=O)c1cc2ccccc2o1` (centres undefined), the inhibition was 43.3% (inactive).

As to `c1ccc(C2CCC(N3CCC(N4CCCCC4)CC3)CC2)cc1` (centres undefined), the inhibition was 11% (inactive).

On to `O=C(Nc1ccccc1)c1cccnc1Nc1ccccc1`, for which the inhibition was 1.5% (inactive).

On to `CCN(CC)c1ccc2cc(C(=O)O)c(=O)oc2c1`, for which the inhibition is -7.5% (inactive).

Take `CC1(C)CC(=O)c2cc(OCC(=O)NCC3CCCO3)ccc2O1` (centres undefined): the inhibition is 18.5% (inactive).

In the case of `Cc1nnc(SCC(=O)NC2CCCC2)s1`, the inhibition was 11.5% (inactive).

As to `CS(=O)(=O)N1CCCC(C(=O)N2CCOCC2)C1` (centres undefined), the inhibition was -11.8% (inactive).

Turning to `O=C(CC(O)(C(F)(F)F)C(F)(F)F)Nc1ccc(Cl)c(Cl)c1`, the inhibition is 65% (active).

Consider `Cc1ccc(NC(=O)c2nc[nH]c2C(=O)N2CCCCC2)c(C(=O)c2ccccc2)c1`, for which the inhibition was 40.9% (inactive).

As to `CCOc1ccccc1N=C1NC(=O)CS1`, the inhibition is -11.8% (inactive).

As for `C=CCn1c(SCc2c(C)noc2C)nc2sc3c(c2c1=O)CCC(C)C3` (centres undefined), the inhibition was 92.7% (active).

As to `CCCc1cc(=O)[nH]c(SCC(=O)c2cc(C)n(CCC)c2C)n1`, the inhibition is 5.3% (inactive).

With `CCOC(=O)c1c(C(C#N)C#N)cc(C)nc1C`, the inhibition was 41.1% (inactive).

As to `Cc1nc2ccc(S(=O)(=O)NCC(=O)O)cc2s1`, the inhibition was -5.2% (inactive).

For the compound `c1cnn(-c2cc(N3CCOCC3)ncn2)c1`, the inhibition was -3.4% (inactive).

As to `COc1ccccc1NC(=O)C1=C(C)NC2=C(C(=O)CCC2)C1c1ccc(C)o1` (centres undefined), the inhibition was 10.7% (inactive).

As to `COc1ccc(COC(=O)c2n[nH]c3ccccc23)cc1F`, the inhibition was 54.1% (active).

With `Cc1ccc(F)cc1NC(=O)c1cccc(N(C)C)c1`, the inhibition is -1.6% (inactive).

As for `CCCCC(=O)Nc1nc(C)c(-c2csc(Nc3ccc(Cl)cc3)n2)s1`, the inhibition is 57.3% (active).

`CCCC(=O)Nc1c(O)c2ccccc2[nH]c1=O`: the inhibition was 5.2% (inactive).

Regarding `Cc1ccc(SCC(=O)Nc2ncc(C)s2)cc1`, the inhibition is 35.5% (inactive).

Turning to `C=CCNC(=O)c1ccc(C)c(Br)c1`, the inhibition was -17.9% (inactive).

As to `O=C(CCCCCn1c(=O)[nH]c2ccccc2c1=O)NCCc1c[nH]c2ccccc12`, the inhibition is 63.8% (active).

For `CCOC(=O)c1cccc(NC(=O)CN(c2ccc(C)cc2)S(=O)(=O)c2c(C)noc2C)c1`, the inhibition is 65.9% (active).

In the case of `CCOc1ccccc1NC(=O)CCc1ccc(C)o1`, the inhibition is -185% (inactive).

Consider `Cc1ccc(C)c(NS(=O)(=O)c2cc(Br)cnc2N)c1`, for which the inhibition is 63.5% (active).

On to `C[C@H](NC(=O)NCCc1ccccc1)C(=O)O`, for which the inhibition was 2.2% (inactive).

Regarding `Cn1ncc2c(Nc3cccc4ccccc34)ncnc21`, the inhibition is -1.5% (inactive).

Regarding `O=C(CSc1nnc2ccccn12)c1ccccc1`, the inhibition is -8.3% (inactive).

As for `Cc1cccc(NC(=O)C2CCCN2S(=O)(=O)c2ccc(F)cc2)c1C` (centres undefined), the inhibition is -147% (inactive).

Source of the values: PubChem BioAssay AID777 (Sanford-Burnham Center for Chemical Genomics, 2007).
